Experimental data as given in PMC12136788.
Where a chain is given by its changes, count along the chain named. The full ranking holds about 24,000 sequences; the median of “enrichment r” is about 0.99, and the highest 2% start at about 3.7. The full list was thinned out, with the highest values kept by preference.

B1: chr20:52835626:52835627:+_ENSG00000101132_ENST00000441080|hu_mus|FALSE|FALSE (ssRNA)
RNA: GGGAGUUCUACAGUCCGACGAUCUGCCUCGAGGUUUAUGUUGCUGCCAAAUUUCGCGUAUAGCUGCACCUUCAGGUCGGCUAACACCCGCUGGAUGGACGCCACUCUGGACUCUAAGGCAUCAAUCUCUUCUUGCAAAGUUUUCAACAGAGGAUUGAGCAUCA
B2: chr1:39494447:39494448:+_ENSG00000168653_ENST00000372967|hu_mus|hu_hu_hu_mus_False|48_48 (ssRNA)
RNA: GGGAGUUCUACAGUCCGACGAUCGCACCGAGCGGCGUUCUUAUAGGGCUGUUCUGCGCUUAGGAACAUAAAGUGCCGGUCCAGGCUAAGGCCGAACUUUUUCUGUAUGUCAAGGAAAGGCAUGGCUCUGCAGUGCCCUUGUCACAACAGAGGAUUGAGCAUCA
B3: chr2:131829505:131829506:-_ENSG00000152102_ENST00000409185|hu_mus|FALSE|FALSE (ssRNA)
RNA: GGGAGUUCUACAGUCCGACGAUCCGCUCCAGGGUACAUGUUAGGAGAAUAGGCAGGUGCUGCUGCAUAGCCCACAGGAAAACCAGCUGGAUAUCCAAUUCCUUUGGCAUUUGCAUAGGGAACGCCAGAAGACCCAGGGCUAUACAACAGAGGAUUGAGCAUCA
B4: chr2:121263671:121263672:+_ENSMUSG00000027248_ENSMUST00000028683|mus_mus|FALSE|FALSE (ssRNA)
RNA: GGGAGUUCUACAGUCCGACGAUCAAAACGACAGUAUAAAGGGGGCACAUUUAUUGUCACUGUUCCAAAUGUACAAAAAAAAUUAGAAAAUAACCCCCCAACUCAAUUCCCCCCACCCCCACAACAUUCUUCCCAACACAAAUACAACAGAGGAUUGAGCAUCA
B5: chr10:123500321:123500322:-_ENSG00000107669_ENST00000369043|hu_mus|FALSE|FALSE (ssRNA)
RNA: GGGAGUUCUACAGUCCGACGAUCGAUAUGCUAAGAAACCACACAAAACUGGCAUUUGCAAAUGGAUAAAAAUAGGAUAGAUUGCUUGAAAGAAAACAUAAACAAUAAUUUUAUCUAAAUAAUUUUAAUUGAGUGACUAUAUUCCAACAGAGGAUUGAGCAUCA
B6: chr10:62229464:62229465:-_ENSMUSG00000020074_ENSMUST00000020268|mus_mus|FALSE|FALSE (ssRNA)
RNA: GGGAGUUCUACAGUCCGACGAUCCAGUUGAAAUGGUCUUGACAAAGGGAAAGCAUCCACCCAUGUAAACUGAGCAUCAAAAAAGUCACUAGGAAUAUAUAAGUUCUGAUAACGGCGCCUUAGUUCCAUCAUGUCACAACUGGGCAACAGAGGAUUGAGCAUCA
B7: chrX:71549762:71549763:+_ENSMUSG00000019087_ENSMUST00000019231|mus_mus|mus_mus_mus_hu_False|78_78 (ssRNA)
RNA: GGGAGUUCUACAGUCCGACGAUCAAACCCGUGUACUUCUUAUUGUUAGCACAACAUUCCCCCCCAACGAUAACGACAGCCAAGCAGGACAGACAGUUAAGUAGUACUUCCACACUCCCAAACUCAGGGAGCCCUAUAACCUUACAACAGAGGAUUGAGCAUCA
B8: chr17:65336665:65336666:-_ENSG00000197170_ENST00000356126|hu_mus|FALSE|FALSE (ssRNA)
RNA: GGGAGUUCUACAGUCCGACGAUCACACAUGUCCUGUUUUUAUUACUAUCACGUGGCUGUCAGGUGAAUAAAAACAAAUAGUAUGAACACACUCAAGGAAAGCUGAGACACAAACCUUUCUGUCUUCAGACUGAAAAAAUGUUUCAACAGAGGAUUGAGCAUCA
B9: chr10:62229464:62229465:-_ENSMUSG00000020074_ENSMUST00000020268|mus_hu|FALSE|FALSE (ssRNA)
RNA: B6 RNA with U27C, C69U, A93U, U99C, G102A, C105U
B10: chr1:235506153:235506154:+_ENSG00000152904_ENST00000391855|hu_hu|FALSE|FALSE (ssRNA)
RNA: GGGAGUUCUACAGUCCGACGAUCCUACUCACCUAUUUACUGUUUCUGGAGAAUAACAAAUUUUUUAAAAGGUGGUAAGGCUAAAAGACAAAAAAAAGAUUAACUAAAAUAAGCUAUGAGGUCCAAUCAAGAAUGGCUUAACAUCAACAGAGGAUUGAGCAUCA
B11: chr1:58468927:58468928:-_ENSMUSG00000026034_ENSMUST00000148330|mus_mus|mus_mus_mus_hu_False|98_108 (ssRNA)
RNA: GGGAGUUCUACAGUCCGACGAUCAAUCUAUAAUUACUGAAAGAUGUACCUUAGCUAUGUACUUAAUGAACCAAAUUACCCAAACAAAAUAAACAUGGCAAUAUAAAAAUGUUAAGAAUUUACAAAGCUGUACAAAAUAACUUACAACAGAGGAUUGAGCAUCA
B12: chr10:33190432:33190433:-_ENSG00000150093_ENST00000302278|hu_mus|hu_hu_hu_mus_True|68_78 (ssRNA)
RNA: GGGAGUUCUACAGUCCGACGAUCUACAUUUUCCAAACCUGCAUGUGAAUAAAACCCUGGCAAUAUUGCCCUAAAGCUACCCUACUGUGACUAAGAUGCUGCUGCUGUGAGCUUGGUGUUGCAAAAUCCGCCUGAGUAGGAUUCCAACAGAGGAUUGAGCAUCA
B13: chr14:105707756:105707757:+_ENSMUSG00000053253_ENSMUST00000138283|mus_hu|motif|central (ssRNA)
RNA: GGGAGUUCUACAGUCCGACGAUCAUUUAUUUUUCUUAUAAAGGACAUUUGGUAUUCCCACAUUUUCUUAAAAUUUGUCCGGAAACAAAUUCUAUCUUUAACACUCACGUUUCUAAAUAUAUAUAUGUGUGUGUGUAUAUAUAUCAACAGAGGAUUGAGCAUCA
B14: chr12:55960871:55960872:-_ENSMUSG00000062929_ENSMUST00000078124|mus_hu|FALSE|FALSE (ssRNA)
RNA: GGGAGUUCUACAGUCCGACGAUCUACUAAUGUUUAAGACUGCUAUUAUCAAUUCCUAUUCCAAUUCAAUUUGCAAAAUAUAUUCAGAAAUAGUAGGUGAAAUGACUGUUCCGAAACAUCAGAAGUAUCAUUAAACUUUUAAAGCAACAGAGGAUUGAGCAUCA
B15: chr1:120316058:120316059:+_ENSMUSG00000064302_ENSMUST00000049404|mus_mus|FALSE|FALSE (ssRNA)
RNA: GGGAGUUCUACAGUCCGACGAUCCACCAUGUGUGUCUGAAGAGCAGCUGGUAGGAUAUUAAAAGUCCAAUUUAAAUAACUAGUAGGCAAUAAAGGAGAGAGUGGCGGAGUGAUGAUCUACAACUGGGUCUGAAAUACUUCAUACAACAGAGGAUUGAGCAUCA
B16: chr8:117878989:117878990:-_ENSG00000164754_ENST00000297338|hu_hu|hu_hu_hu_mus_True|68_98 (ssRNA)
RNA: GGGAGUUCUACAGUCCGACGAUCCCAGAGGCCCUCGUUUACUGAGAACAAAAUGUGCGUAGAACAUUGUUCUGGCUUGCUAUGAAAUAAGAAGAAACCUGGAUCUCGGCGGGGAGCCGGGAGGGGUGGGUGGCCCGGGGAGGGCAACAGAGGAUUGAGCAUCA
B17: chr10:79719409:79719410:+_ENSMUSG00000020153_ENSMUST00000020361|mus_mus|FALSE|FALSE (ssRNA)
RNA: GGGAGUUCUACAGUCCGACGAUCCCAGAUCUUCAGCUUCUGUUCACGCUUGAUCUUCCGUUGCAGCUGCAAGAUGCCAUAAAGGAGUGCUUCGGCCGUGGGCGGGCAGCCUGGCACAUAGAUGUCCACUGGCACAAUGCGGUCCAACAGAGGAUUGAGCAUCA
B18: chr7:149068622:149068623:-_ENSMUSG00000025139_ENSMUST00000001950|mus_hu|mus_mus_mus_hu_False|38_48 (ssRNA)
RNA: GGGAGUUCUACAGUCCGACGAUCGUGAGGCCUCUGAGUGUGGCUUGUGGUCUGUCCUGGGUUAGAGUUGUUAAUAUCACGGAACAUACCACUUAAGGAGGUUCUGCCCCGCCUGACACCUUCAUUCCCAAUGGAGAAGAAAUCCAACAGAGGAUUGAGCAUCA
B19: chr7:54823571:54823572:-_ENSG00000132432_ENST00000352861|hu_mus|hu_hu_hu_mus_False|48_88 (ssRNA)
RNA: GGGAGUUCUACAGUCCGACGAUCUCCCAUGAUAGCAAAUCCUAUAGCUGUUGCCAUGGCAAUCUUCUGGAAUUCUUUUCUGUCGGGUUUAGUGCAUCUUUUAACCAGCCGAAUUGAGUCCUUUACAAACUGCCGGCUGGGCUCCAACAGAGGAUUGAGCAUCA
B20: 55316162_55316282_4585_3pUTR_ENSMUSG00000018583_ENSMUST00000018727|mouse|control|control (ssRNA)
RNA: GGGAGUUCUACAGUCCGACGAUCUGACAACAGGGACUCCUGCCUAAGAGUAUCUUGCUGCUCUUCCAGGACAUAAGUUCGAUUCCCAGCACCUGUGUAGGAGGGCUCACUCACCUGUAACUCCAGCUCCAAGGGGCCACAGGCCAACAGAGGAUUGAGCAUCA
B21: chr17:56739783:56739784:+_ENSMUSG00000071054_ENSMUST00000095224|mus_mus|FALSE|FALSE (ssRNA)
RNA: GGGAGUUCUACAGUCCGACGAUCAUAUCUGCUAAACAGGUUCUUCAGAUCCGUGGCUCUGGUUGUAGACGAAAGGCCACUAACCCAGAAAUUCCUACCACAGCUGCUGCGACCCUUCUCUUCUCGGGAAAGCCUUUUUGUAUCCAACAGAGGAUUGAGCAUCA
B22: chr2:61705769:61705770:-_ENSG00000082898_ENST00000401558|hu_hu|motif|central (ssRNA)
RNA: GGGAGUUCUACAGUCCGACGAUCAAAUGGGCAUGAAGUAAAAUUUUUAAAAAUGCCUUAAUUUUCAACUUCAUGCAAACGGAAUAAAGAUGACCAAAACAAAAGCUUAAACAAUGGAAGGAUAUUUCACAGAAAAUUUCUUAUCAACAGAGGAUUGAGCAUCA
B23: chr1:163112212:163112213:-_ENSG00000143248_ENST00000313961|hu_hu|hu_hu_hu_mus_False|78_88 (ssRNA)
RNA: GGGAGUUCUACAGUCCGACGAUCUUUUAUUAUCAGUAAGAGUGAGUCACAUAGUACAUAAAGUAUUGGAUACAAUAAUCAGGAAACAAACACUAUUGGUCCAGAAUUUAAAACUUUAUGAGCGAAGUGCUGGCACAGGACUUACAACAGAGGAUUGAGCAUCA
B24: chr1:163112212:163112213:-_ENSG00000143248_ENST00000313961|hu_hu|FALSE|FALSE (ssRNA)
RNA: GGGAGUUCUACAGUCCGACGAUCUUUAUUUAUCCAGAAGCAUGAGUCACAUAGUACAUAAAGUAUUGAAUACAAAAUUCUAAAGAUAAACACAAUUUUUCUUGAAUUUAAAAUAUAUGGGAUAAAUGCUUACAAAUGGAUUUACAACAGAGGAUUGAGCAUCA

target: T1, UNK ZnF1-3 (human, UniProt Q9C0B0 31-174); test: nsRBNS (natural sequence RNA bind-n-seq); RBNS binding buffer (assumed for nsRBNS): 25 mM Tris pH 7.5, 150 mM KCl, 3 mM MgCl2, 0.01% Triton X-100, 500 ug/ml BSA, 20 U/ml SUPERase-In, 4 C; UNK is unkempt and MSI1 is Musashi-1; names of the RNAs are library labels; protein concentration not given here; high values mean tight binding
T1 sequence: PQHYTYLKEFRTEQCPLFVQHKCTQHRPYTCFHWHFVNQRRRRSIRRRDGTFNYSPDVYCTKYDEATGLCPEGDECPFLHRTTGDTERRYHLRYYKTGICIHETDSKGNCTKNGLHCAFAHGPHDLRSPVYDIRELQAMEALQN

| Binder | binding signal [enrichment R] |
| --- | --- |
| B1 | 0.762 |
| B2 | 0.888 |
| B3 | 0.945 |
| B4 | 5.9 |
| B5 | 5.07 |
| B6 | 3.38 |
| B7 | 1.31 |
| B8 | 1.19 |
| B9 | 6.32 |
| B10 | 5.06 |
| B11 | 1.97 |
| B12 | 1.15 |
| B13 | 0.913 |
| B14 | 0.797 |
| B15 | 2.28 |
| B16 | 2.44 |
| B17 | 0.695 |
| B18 | 0.716 |
| B19 | 0.587 |
| B20 | 0.768 |
| B21 | 0.796 |
| B22 | 2.43 |
| B23 | 1.53 |
| B24 | 7.3 |
